# Laboratory results as given in PubChem BioAssay AID463173 (ICCB-Longwood Screening Facility, Harvard Medical School, 2010).
# The campaign covered roughly 52,000 compounds. About 4,300 (8.3%) were called active. The sample as a whole holds a higher share of actives than the screen did. A number with no mark means an inactive call. Rule as the data show it: active = survival mostly below about 52% (no sharp cut-off); inactive = mostly above about 56%.
# Tested on: DeltatarO mutant
# Assay: growth inhibition of S. aureus wild type versus tarO mutant, primary screen, teichoic acid synthesis inhibitors, RN4220, OD600 (AID 463173)
# Conditions: OD600, 18 h, stronger effect = lower value, screened at 18.75 µg/mL (by protocol)
row,Structure (SMILES),survival
1,Fc1ccc(C(c2nnc(-c3ccccc3)o2)N2CCN(c3cccc(Cl)c3)CC2)cc1 (configuration not stated),91%
2,Cc1nc2cc(C(=O)O)ccc2n1-c1ccc(C(C)C)cc1,68%
3,Cc1ccc(S(=O)(=O)c2nc(-c3ccc(Cl)cc3)oc2N2CCCCCC2)cc1,36% (active)
4,CNC(=O)C1CCC(Cn2c(=O)c3sccc3n(CC(=O)NCc3ccc(C)cc3)c2=O)CC1 (configuration not stated),80%
5,Cc1ccc(-c2cnc(NCc3ccc(C(C)C)cc3)n2C)cc1,-4% (active)
6,O=C(C1CCCN(S(=O)(=O)c2cccs2)C1)N1CCN(c2ccccc2F)CC1 (configuration not stated),85%
7,Cc1cccc(-c2noc(CCCC(=O)NCc3ccco3)n2)c1,42% (active)
8,COc1cccc(NC(=O)C2CCN(c3ccc(Sc4ccc(C)cc4)nn3)CC2)c1,49%
9,CCOc1ccccc1NS(=O)(=O)c1c(C)nc2sccn2c1=O,63%
10,COc1ccc(CCNC(=O)c2c(O)nc3ccccn3c2=O)cc1OC,54%
11,CC(C)C(=O)OCc1cc(=O)n2nc(C3CC3)sc2n1,86%
12,COc1ccc(NC(=O)c2ccco2)cc1NC(=O)COc1cc(C)cc(C)c1,121%
13,Cc1ccccc1C(=O)Nc1nnc(S(=O)(=O)N2CCCCCC2)s1,47% (active)
14,Cc1ccc2c(c1)C(c1ccccc1)N(C(=O)Cc1ccc(F)cc1)CC(=O)N2 (configuration not stated),55%
15,COc1ccc(CNC(=O)c2cnn(-c3ccc(F)cc3)c2-n2cccc2)cc1,89%
16,CCOC(=O)/C(C#N)=C/C1=C(N)CC(C)(C)OC1,95%
17,Cc1ccc(NC(=O)Nc2csc3c2CCCC3)c(C)c1,63%
18,Cc1cccc(NC(=O)CSc2nc3ccccc3nc2N2CCCCC2)c1C,75%
19,O=C(CN1C(=O)COc2ccc(S(=O)(=O)N3CCOCC3)cc21)N1CCN(c2ccccc2)CC1,116%
20,Cc1cc(C)nc(-n2nc(C)c3c2N(Cc2ccccc2C)C(=O)CC3c2ccc(Cl)cc2)n1 (configuration not stated),72%
21,Cc1ccc(C(=O)Nc2nnc(S(=O)(=O)N3c4ccccc4CC3C)s2)cc1 (configuration not stated),30% (active)
22,Cc1cc(C)cc(Nc2cc(-c3ccccc3)nc(C)n2)c1,8% (active)

row,Structure (SMILES),survival
1,CC(=O)c1ccc(N2C(=O)N(CC(=O)c3ccc(F)cc3)c3ccccc3S2(=O)=O)cc1,102%
2,CCOc1ccc(C(=O)Nc2ccc3oc(-c4ccncc4)nc3c2)cc1,74%
3,CN1CCN(C(=O)C2CCCCC2C(=O)O)CC1 (configuration not stated),78%
4,COc1ccc(C(=O)N2CCC(C(=O)O)CC2)cc1,97%
5,Cc1ccccc1CSc1ncc(Cl)c(C(=O)Nc2nc3ccc(F)cc3s2)n1,100%
6,CCN(CC)CCCNC(=O)c1cnc(SC)nc1-c1ccccc1,69%
7,O=C(c1ccccc1)N1CCCCC1CCN1CCCCC1 (configuration not stated),70%
8,CCOC(=O)CSc1nnc(-c2ccc(OC)cc2)o1,66%
9,CCc1ccc2[nH]c(=O)c(C(c3nnnn3C3CCCC3)N(Cc3ccccc3)Cc3ccco3)cc2c1 (configuration not stated),104%
10,Cc1ccc(Nc2c(-c3ccccc3O)nc3cc(C)ccn23)cc1,78%
11,Cc1ccc(Nc2c(-c3c[nH]c4ccccc34)nc3ccccn23)cc1,114%
12,CC(C)N(C)NC(=S)Nc1ccccc1,77%
13,CCC(=O)Nc1ccc(C(=O)Nc2c[nH]c(=O)[nH]c2=O)cc1,85%
14,CCOC(=O)c1scc(-c2ccccc2)c1S(=O)(=O)N1CCN(c2ccccc2OC)CC1,94%
15,Cc1ccccc1CN1CCc2nc(N3CCN(c4ncccn4)CC3)ncc2C1,88%
16,CCOc1ccc(Nc2nc3ccccc3c3nnc(CC)n23)cc1,62%
17,CCCCn1cnc2cc(NCc3ccc(OCC)cc3)ccc21,11% (active)
18,COc1ccc(C(=O)OCc2cc(=O)n3nc(C4CC4)sc3n2)cc1OC,91%
19,CN1C(C(=O)Nc2ccc(F)cc2F)=CC(c2cccs2)=NS1(=O)=O,99%
20,CCCC(=O)Nc1nnc(SCc2cc(=O)c3ccc(C)cc3[nH]2)s1,122%
21,COc1cccc(-c2ncnn2-c2sc3c(c2C#N)CCCCC3)c1OC,86%
22,CCOc1ccccc1CNC(=O)c1ccc(Cn2c(=O)c3cccn3c3cccnc32)cc1,44% (active)

row,Structure (SMILES),survival
1,Cc1ccc2c(c1)-c1onc(C(=O)N3CCN(c4cc(Cl)ccc4C)CC3)c1CO2,57% (active)
2,COc1ccc(-c2cc(C(F)(F)F)nc(SCC(=O)Nc3ccc(C(C)=O)cc3)n2)cc1,59%
3,O=C(Cn1ccn(-c2ccc(F)cc2)c(=O)c1=O)Nc1ccccc1C(F)(F)F,50%
4,COc1ccc(-c2nc(S(=O)(=O)c3ccc(Cl)cc3)c(N3CCCCCC3)o2)cc1,76%
5,CCOc1ccc(CCNC(=O)CN2C(=O)COc3ccc(S(=O)(=O)N4CCCC4)cc32)cc1,69%
6,CCN1CCN(c2cc(C)c3cc(NC(=O)/C=C/c4ccc(C)cc4)ccc3n2)CC1,52%
7,Cc1ccc(Cc2c(C)nc3nc(SCC(=O)NC(C)c4ccccc4)nn3c2C)cc1 (configuration not stated),53%
8,O=C(c1ccc(CS(=O)c2ccccc2Cl)o1)N1CCN(c2ccccc2F)CC1 (configuration not stated),84%
9,CCSc1ncc(Cl)c(C(=O)N2CCN(c3ccc(OC)cc3)CC2)n1,83%
10,O=C(NCCc1nc2ccccc2n1Cc1ccc(Cl)cc1)c1ccccc1,72%
11,CCOC(=O)c1cc(-c2ccc(OC)cc2)n(CCC(=O)NC2CCCCC2)c1C,115%
12,Nc1nnc(CC(=O)N2CCCC2)s1,99%
13,Cc1ccc(Nc2c(C(C)C)c(C)c(C#N)c3nc4ccccc4n23)cc1,62%
14,CCN(C(=O)Cn1nnc2sc(-c3ccccc3)cc2c1=O)c1cccc(C)c1,50% (active)
15,NC(=O)c1nc(-c2ccc(F)c(F)c2)nc2c1[nH]c(=O)n2-c1cccc(Cl)c1,86%
16,CCCCNC(=O)C1CCN(S(=O)(=O)c2ccc3c(ccn3CC)c2)CC1,99%
17,COc1ccccc1C(=O)Nc1nnc(S(=O)(=O)N2CCN(c3ccc(F)cc3)CC2)s1,50%
18,O=C(CSc1nc(Nc2ccc(F)cc2)c2ccccc2n1)c1ccc(F)cc1,124%
19,Cc1cc(SCC(=O)Nc2nsc(-c3ccc(C(C)(C)C)cc3)n2)nc2ccccc12,13% (active)
20,Cc1ccc2nc(-c3ccsc3)c(Nc3ccc(Cl)cc3)n2c1,73%
21,CCOC(=O)c1c(C)[nH]c(C)c1S(=O)(=O)N1CCC(C(=O)NCc2ccccc2)CC1,81%
22,Cc1ccc(-n2ncc3c(Nc4ccc5c(c4)OCCO5)ncnc32)cc1Cl,117%

row,Structure (SMILES),survival
1,COc1ccc(CCC(=O)NCCc2csc(-c3cccc(F)c3)n2)cc1,83%
2,COc1cccc(NC(=O)c2oc3ccccc3c2NC(=O)COc2ccccc2C)c1,122%
3,CCNC(=O)c1ccc(CSc2nc3cccnc3n2Cc2ccc(OC)cc2)cc1,0% (active)
4,CCN(CC)C(=O)Cn1c(=O)n(Cc2ccc(C(=O)NCCc3ccc(OC)c(OC)c3)cc2)c(=O)c2ccccc21,104%
5,CC1CCN(c2nc3ccc(C(=O)NC(C)C)cc3s2)CC1,74%
6,O=C(Nc1ccc(F)cc1)c1oc2ccccc2c1NC(=O)C12CC3CC(CC(C3)C1)C2,96%
7,CCOc1ccccc1NC(=O)C1CCCN(c2ncnc3onc(-c4ccc(F)cc4)c23)C1 (configuration not stated),85%
8,COc1cccc(C(=O)Nc2ccc3nc(SCC(=O)N4CCOCC4)sc3c2)c1,65%
9,CCCN(C(=O)c1cc2c(s1)-c1ccccc1OC2)c1ccccc1F,-4% (active)
10,O=C(NC1CCCCC1)c1ccc(Cn2c(SCc3cccc(F)c3)nc3cccnc32)cc1,81%
11,COc1cccc(C(c2sc3nc(-c4ccco4)nn3c2O)N2CCCC2)c1 (configuration not stated),71%
12,Cc1ccc(C)c2sc(NC(=O)c3ccc(S(=O)(=O)N4CCCC4)cc3)nc12,25% (active)
13,Cc1cc(Cl)ccc1OCCSc1nnc(-c2cccs2)o1,37% (active)
14,Nn1c(SCCC(=O)O)nnc1-c1ccccc1,83%
15,CCOc1ccc(N(C(=O)c2ccc(C)cc2)S(=O)(=O)c2ccc3c(c2)n(C)c(=O)n3C)cc1,45%
16,COc1ccc(N2CCN(C(=O)c3cn(C)c4ccc(S(=O)(=O)N(C)C5CCCCC5)cc4c3=O)CC2)cc1,93%
17,Cc1ccc(-c2cc3c(n2-c2ccc(F)cc2)CC(C)(C)CC3=O)cc1,98%
18,Cc1cccc(C(=O)Nc2c(-c3ccccc3)nc3cc(C)ccn23)c1,27% (active)
19,CCCCc1ccc(NC(=O)C2(C)Cc3ccccc3C(=O)O2)cc1 (configuration not stated),75%
20,COc1cccc2[nH]c(C(=O)NCc3ccc4c(c3)CCN4C(=O)c3ccc(F)cc3)cc12,84%
21,CCOc1ccc2cc(-c3nnc(Nc4ccc(C)cc4)s3)c(=O)oc2c1,80%
